From PubChem BioAssay
Shown are actives, neighbours in structure and some others; about 2.9% of the full set was active somewhere.
EPAC1 ag val: human EPAC1 agonism, validation; O95398; EPAC1 Rap1b BODIPY-GDP exchange, fluorescence; Potency, µM, inactives show max response, positive = active, most hits filed as activators; 16,000 compounds, 1% hits; note: nearly all actives have a fitted effect of over 70% in size
EPAC2 antag: human EPAC2 antagonism, validation; EPAC2 Rap1B BODIPY-GDP exchange, fluorescence; Potency, µM (doses to about 112 µM), for inactives: top-dose activity, negative = inhibition, hits mostly inhibitors; 16,000 compounds, 1.7% hits; AID 1645886;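 note: 100% = activation by cAMP agonist control; nearly all actives have a fitted effect of over 40% in size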
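Fluorescent exchange read-out: 100 nM EPAC2 with 250 nM RAP1B–BODIPY-GDP and 50 uM GDP; BODIPY-GDP release lowers fluorescence. Read at 480/540 nm every 5 min for 30 min at room temperature; normalized to 6.5 mM cAMP.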
The depositor's hits bear a star; i = inactive; ? = inconclusive; ! = not active in a repeat; [ ] = dose if it differs, or a comment. Calls come from the whole dose curve; as a rule, active = well fitted curve in the direction sought with a large enough effect; inconclusive = small, poorly fitted or top-dose-only effect, or another doubt; inactive = no such curve, though single readings can be large; an effect the other way counts as inactive or inconclusive. Unless noted, % is set by controls: 0 for no effect and ±100 for the full control effect; potency is the fitted concentration of half-maximal effect.

SMILES	EPAC1 ag val	EPAC2 antag
CCOC(=O)[C@H](CCc1ccccc1)N[C@@H](C)C(=O)N1[C@@H](C(=O)O)C[C@@H]2CCC[C@@H]21	44.7µM*	i
CCc1cc(C(=O)NCC2Cc3cc(C)cc(-c4cc(C(C)=O)ccc4F)c3O2)n(C)n1 (centres undefined)	1.4%	?
CC(C)(C)[C@H]1CCC(=O)N([C@H](CN=[N+]=[N-])Cc2ccccc2)CC1	-84.3%	56.2µM*
CC(C)NC(=O)[C@@H]1C[C@@H](Sc2nc3ccccc3[nH]2)CN1C1Cc2ccccc2C1	27.4%	-24.6%
CN(C)CCCN1c2ccccc2Sc2ccc(Cl)cc21	1.3%	-24.4%
COc1ccc(C(=O)N2CCC[C@@]3(CCN(Cc4ccncc4)C3)C2)cc1	-51.1%	-4.2%
COc1ccc2[nH]cc(CCNc3nc(-c4ccccc4OC)nc4ccccc34)c2c1	?	-20.8%
CN(C)c1ncc2nc(-c3cc(F)cc(F)c3)c(=O)n(Cc3cccs3)c2n1	112µM*	-22.0%
C[S+](C)CCC(N)C(=O)O (centres undefined)	-4.4%	-15.3%
O=c1c(-c2cc(F)cc(F)c2)nc2cnc(N3CCOCC3)nc2n1-c1ccccc1	112µM*	-9.1%
COC(=O)C1=C(C)NC(C)=C(C(=O)OCCCN2CCC(c3ccccc3)(c3ccccc3)CC2)[C@H]1c1cccc([N+](=O)[O-])c1	13.1%	?
CC1(C)[C@@H](O[C@H]2O[C@H](C(=O)O)[C@@H](O)[C@H](O)[C@H]2O[C@@H]2O[C@H](C(=O)O)[C@@H](O)[C@H](O)[C@H]2O)CC[C@]2(C)[C@H]3C(=O)C=C4[C@@H]5C[C@@](C)(C(=O)O)CC[C@]5(C)CC[C@@]4(C)[C@]3(C)CC[C@@H]12	-18.2%	?
O=C(NCc1nnc2n1CCN(Cc1cccc(Cl)c1)CC2)c1cccc(F)c1	5.4%	-39.0%
O=C(NC[C@@H]1CCCN2CCCC[C@H]12)c1cnn(-c2nccc(-c3cc4ccccc4o3)n2)c1C1CC1	-5.2%	-8.8%
CCCCCCCCCC[n+]1ccc(/C=C/c2c(C)[nH]c3ccccc23)cc1	25.1µM*	370.5%
COc1ccc2c(c1)OCC(Cc1ccc(OC)c(OC)c1)C2=O (centres undefined)	?	44.7µM*
Cc1cc(N(C)C)cc(C)c1/C=C/c1ccnc2ccccc12	100µM*	-23.4%
O=c1c(-c2ccc(F)cc2)nc2cnc(Nc3ccccc3)nc2n1Cc1cccs1	100µM*	?
CCC(=O)O[C@@H]1CC(=O)O[C@H](C)C/C=C/C=C/[C@@H](O)[C@H](C)C[C@H](CC=O)[C@H](OC2O[C@H](C)[C@@H](O[C@H]3C[C@@](C)(O)[C@@H](OC(=O)CC)[C@H](C)O3)[C@H](N(C)C)[C@H]2O)[C@H]1OC (some centres undefined)	9.9%	36.1%[29.6 µM]
COc1cccc(-c2nc3cc4c(cc3cc2CN(C(=O)c2cc(C)nn2C)C2CC2)CCC4)c1OC	0.4%	?
Nc1ncnc2c1ncn2[C@H]1O[C@H](CO)[C@@H](O)[C@@H]1O	-13.7%	12.4%
O=C(NCCN1CCOCC1)c1cnn(-c2nccc(-c3cc4ccccc4o3)n2)c1C1CC1	10.5%	12.1%
COc1cccc2ccc(CN3CCC4(CC3)c3ccccc3[C@@H](NC(=O)c3ccccc3)[C@@H]4O)nc12	-0.9%	19.8%
CCCCCCC[n+]1ccc(/C=C/c2c(C)[nH]c3ccccc23)cc1	100µM*	i
COCc1ccc(CN2CCOc3c(cc(-c4cc(C)c5cccc(OC)c5n4)cc3OC)C2)o1	6.1%	?
SMILES	EPAC1 ag val	EPAC2 antag
CC(C)(C)NC(=O)[C@@H]1C[C@@H]2CCCC[C@@H]2CN1C[C@@H](O)[C@H](Cc1ccccc1)NC(=O)[C@H](CC(N)=O)NC(=O)c1ccc2ccccc2n1	-43.1%	?
O=c1c(-c2ccccc2)nc2cnc(Nc3ccccc3)nc2n1Cc1cccs1	112µM*	11.0%
COC(=O)c1ccc(-c2cccc3c2OC(CNC(=O)/C=C/c2ccc(OC)c(OC)c2)C3)nc1 (centres undefined)	27.7%	-27.4%
CCn1nc(C)cc1C(=O)NCCN1Cc2ccccc2OC(c2ccccc2F)C1 (centres undefined)	0.5%	-8.9%
COc1ccc(-n2c(=O)c(-c3cccs3)nc3cnc(Nc4cccc(OC)c4)nc32)cc1	100µM*	27.6%
CC(C)CN(C[C@@H](OP(=O)(O)O)[C@H](Cc1ccccc1)NC(=O)O[C@H]1CCOC1)S(=O)(=O)c1ccc(N)cc1	-15.4%	-27.0%
CCOc1ccc2nc3cc(N)ccc3c(N)c2c1	28.5%	?
COCCn1c(=O)c(-c2cccs2)nc2cnc(Nc3ccccc3)nc21	100µM*	70.8%
COc1ccc(CN2CCC3(CC2)c2ccccc2[C@@H](NC(=O)c2ccccc2OC)[C@@H]3O)cc1O	-14.1%	4.4%
CN(C)c1ncc2nc(-c3ccc(F)cc3)c(=O)n(Cc3cccs3)c2n1	-11.9%	1.1%
C[C@@H]1[C@H](O)[C@@H](C)/C=C/C=C\C=C\C=C\C=C\C=C\C=C\[C@H](O[C@@H]2O[C@H](C)[C@@H](O)[C@H](N)[C@@H]2O)C[C@@H]2O[C@](O)(C[C@@H](O)C[C@@H](O)[C@H](O)CC[C@@H](O)C[C@@H](O)CC(=O)O[C@H]1C)C[C@H](O)[C@H]2C(=O)O (stereo in doubt)	4.3%	0.8%
